Laboratory results as given in the supplement of paper PMC3334620.
Whole data set: some 33,000 sequences, median “E-score (-0.5 to 0.5)” near -0.054, cut for the highest 2% near 0.35. The full list was thinned out, with the highest values kept by preference.

Target: T1, Stb5 (UniProt P38699)
T1 sequence: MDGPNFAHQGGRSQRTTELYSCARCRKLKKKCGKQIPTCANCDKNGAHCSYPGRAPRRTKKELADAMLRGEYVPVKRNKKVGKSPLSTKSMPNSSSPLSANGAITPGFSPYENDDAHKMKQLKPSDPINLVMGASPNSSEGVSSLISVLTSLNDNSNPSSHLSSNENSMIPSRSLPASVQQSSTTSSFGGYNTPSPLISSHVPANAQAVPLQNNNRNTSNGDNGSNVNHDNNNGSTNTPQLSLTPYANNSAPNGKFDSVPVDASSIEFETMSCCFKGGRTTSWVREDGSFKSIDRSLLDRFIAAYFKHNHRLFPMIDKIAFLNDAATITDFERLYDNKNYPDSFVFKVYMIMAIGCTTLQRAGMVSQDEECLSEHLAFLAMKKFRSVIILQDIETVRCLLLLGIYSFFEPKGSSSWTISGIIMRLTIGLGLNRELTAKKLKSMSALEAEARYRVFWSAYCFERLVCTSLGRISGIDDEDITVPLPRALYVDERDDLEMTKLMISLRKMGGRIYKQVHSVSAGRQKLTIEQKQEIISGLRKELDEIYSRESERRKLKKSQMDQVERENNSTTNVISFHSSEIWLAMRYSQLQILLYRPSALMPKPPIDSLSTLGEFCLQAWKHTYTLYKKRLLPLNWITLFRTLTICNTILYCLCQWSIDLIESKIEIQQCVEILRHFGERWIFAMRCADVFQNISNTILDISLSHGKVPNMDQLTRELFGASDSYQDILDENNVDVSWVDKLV
Test: PBM E-score (8-mer binding enrichment) (E-score (-0.5 to 0.5)); higher = stronger / more preferred TF binding
Details: protein concentration: 200 nM; construct: GST-full length
Method in brief: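 Masliner-normalised scans of fluorescent anti-GST signal were the basis for scoring. That signal came from GST-tagged yeast transcription factors applied at about 100-200 nM to double-stranded universal all-10-mer Agilent arrays on fresh or once-stripped slides. Each ungapped eight-base word, pooled with its reverse complement, received an E-score from the Universal PBM Analysis Suite.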

| Sequence | PBM E-score |
| --- | --- |
| ACGGTGCG | 0.281 |
| ATATCTCC | 0.397 |
| AACGGAGA | 0.247 |
| CGTACCGC | 0.302 |
| GACCGCCC | 0.322 |
| GCTCTGAA | -0.166 |
| AAGGACCG | 0.383 |
| CCACCGTC | 0.246 |
| GGTATTAA | 0.404 |
| CCATGACG | 0.0201 |
| AACCGCTC | 0.119 |
| CTCTGCCA | -0.235 |
| ACGGGCAG | -0.0575 |
| AAATTGAC | 0.0873 |
| AAGGTCCG | 0.442 |
| CGGTATCA | 0.364 |
| ACCGACAG | 0.363 |
| GCCCTTAC | -0.0337 |
| CCAGCCAG | -0.223 |
| ACGTCGGA | 0.264 |
| AGGGCTTA | 0.12 |
| ACGTGCGA | -0.0649 |
| AAGTGCGC | 0.243 |
| AGCCGCGC | 0.173 |
| AACAGCGG | 0.366 |

| Sequence | PBM E-score |
| --- | --- |
| CCACACGC | -0.0412 |
| GGTGAAGA | 0.0224 |
| CGGTGTAA | 0.438 |
| AACCGGCA | 0.106 |
| ACGGTTGA | -0.165 |
| AACTAGCC | -0.148 |
| AAACCCCG | 0.476 |
| CTCGCCGA | -0.0352 |
| ATTCAGCC | -0.129 |
| CCTCCAAC | -0.199 |
| AACCCGCC | 0.276 |
| AATCGGGG | 0.372 |
| TGGCTTAA | -0.044 |
| ATACTCCC | 0.339 |
| CGGTAACC | 0.165 |
| AATATGCT | 0.00961 |
| GGTGCCGA | 0.292 |
| ACCGATGA | 0.264 |
| AGGCGGAT | 0.0922 |
| AATCTCCC | -0.0498 |
| AAGCTCCG | 0.429 |
| GCGCCGCC | 0.331 |
| CTATCCCC | 0.276 |
| GGGGTTTA | 0.329 |
| CGGCGGAG | 0.347 |

| Sequence | PBM E-score |
| --- | --- |
| CCTTGGTA | 0.0875 |
| CACATCCG | 0.0898 |
| AAGTGCCA | -0.182 |
| AAGAGTGC | -0.0116 |
| ACGAGCGT | -0.163 |
| AACGGTGA | 0.355 |
| CGGCAGTC | 0.11 |
| ACCCTCCG | 0.134 |
| GAGTCCGA | 0.286 |
| AACACATA | -0.222 |
| ATCTTTTA | 0.034 |
| AGCGGGAA | 0.357 |
| AGGTCCCA | -0.357 |
| ACGCCCCG | 0.188 |
| ACGGAGAC | 0.272 |
| AGCGGAGC | 0.31 |
| CGGCAGGA | 0.134 |
| CCTGCTGA | -0.216 |
| ATCCGCTG | 0.189 |
| TGGACACA | -0.0717 |
| AAATACCC | 0.279 |
| CTGTGCGA | -0.121 |
| ATACACCC | 0.254 |
| CAAAGTAG | -0.164 |
| CAGCCGCC | 0.0327 |

| Sequence | PBM E-score |
| --- | --- |
| ACCCCGGA | 0.308 |
| CACGGTGA | 0.282 |
| CGGACATA | 0.474 |
| AGAGCGGA | 0.312 |
| GCCGATCC | 0.207 |
| CGGGGAAA | 0.385 |
| AACGGGGA | 0.288 |
| CGGTAGTA | 0.385 |
| ACGGAGCT | 0.373 |
| AGGGCATA | -0.0797 |
| ACCCCCGT | 0.365 |
| AACCCTCC | -0.0222 |
| CACACTAG | -0.189 |
| GAGCTCAA | 0.0147 |
| GATCCGGA | 0.227 |
| CCGACAAA | 0.353 |
| AGCATCGC | 0.0104 |
| GCACCTCA | -0.199 |
| AACGACGG | 0.242 |
| GGGTGTAA | 0.251 |
| AAGTACCG | 0.441 |
| AGACCCCG | 0.394 |
| CTGCGTCA | -0.121 |
| AATCGGAC | 0.362 |
| AACCGCCG | 0.362 |

| Sequence | PBM E-score |
| --- | --- |
| GTATGGTA | -0.168 |
| GGGTTTCA | 0.19 |
| CCGCGTTC | 0.193 |
| AATTCTCG | -0.186 |
| AACGCCGT | 0.437 |
| AAATCCGC | 0.354 |
| CCGACGGA | 0.394 |
| ATCACCGC | 0.447 |
| AGTGCCTG | -0.17 |
| CATCTAGC | -0.12 |
| CGGTGACA | 0.42 |
| TCAATCCA | -0.0437 |
| AGCCCCGG | 0.404 |
| GTCATTGA | -0.109 |
| CCTCTAAA | -0.196 |
| AACCGCTA | 0.0216 |
| CTCTCCGC | 0.0985 |
| ACTCCGCA | 0.259 |
| CGTCCGAC | 0.281 |
| CCTCCGGA | 0.219 |
| AGCGGCAT | 0.401 |
| AGACCAGG | -0.149 |
| CAGCGGAA | 0.164 |
| GGGTCGTA | 0.00669 |
| CCCGCCGA | 0.345 |

| Sequence | PBM E-score |
| --- | --- |
| CTCCGGAG | 0.283 |
| CGGTGTGA | 0.441 |
| ACGGTTCG | 0.0226 |
| CCCGCCCA | 0.258 |
| ACGGTCAA | 0.126 |
| CGGTTCTA | 0.36 |
| CAGCTGAG | -0.231 |
| CGACCCGA | 0.117 |
| AACCGGAG | 0.302 |
| GAGTCCCC | -0.12 |
| AGTGCTAA | -0.043 |
| GAATCCGC | 0.0516 |
| GCTCCGCA | 0.173 |
| CCCGGGTA | 0.101 |
| AATCACTA | -0.155 |
| GGGCGGTA | 0.346 |
| GGGCCGAA | 0.175 |
| AACCGTTC | 0.128 |
| CCCCGGGA | 0.268 |
| AAATCGCG | -0.0128 |
| TGCGGTAA | 0.278 |
| AGCCGGCA | 0.256 |
| GCAATGCA | -0.0992 |
| ATGCCGCG | 0.319 |
| AACCCCCA | -0.0755 |

| Sequence | PBM E-score |
| --- | --- |
| ATTTATTG | -0.0662 |
| CTGTCCGA | 0.201 |
| AGCCGATA | 0.0102 |
| CAGATCGG | 0.29 |
| AACCTTGC | -0.0575 |
| CCGCTCGC | 0.373 |
| AGTCGGAA | 0.221 |
| CAGCAGGA | -0.194 |
| AGCGGATA | 0.286 |
| CGTTCCGC | 0.226 |
| GGGCAGTA | -0.0652 |
| AAGAGTCC | 0.118 |
| CTCTCCGA | 0.00777 |
| GTTCATCA | -0.136 |
| CGGCTTCA | 0.259 |
| AATGACCT | -0.0215 |
| AACACCGG | 0.474 |
| AGATAGAC | -0.0476 |
| AGATCAAC | -0.251 |
| ATGAGGCA | -0.24 |
| AGGTCCAA | -0.167 |
| ACCGCTAC | 0.395 |
